This passage reports outcome results from PubChem BioAssay AID651956 (Broad Institute, 2012).

Each structure is given as a SMILES string. Potency and affinity values are given separately. Results filed as inconclusive are left out. A call without a number means that no potency is given here. Activity calls are given as the source filed them.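 Rule for the calls: active = in every test run, a fitted half-maximal concentration for signal decrease at or below twice the highest tested concentration; inconclusive = runs disagree, flat 30 to 70% decrease, or poor fit; inactive = the rest.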

The experiment can be described thus: activation of miR-122 Renilla sensor silencing – cell-based, Huh7 psiCHECK-miR122, Renilla luciferase, cherry-picked, dose response (AID 651956). The settings on record: Huh7 psiCHECK-miR122 Renilla luciferase reporter, 48 h; series mostly up to 35 µM.
In the case of `COc1ccc2[nH]c(=O)c(COC(=O)c3ccco3)cc2c1`, the result was inactive. For the molecule `CN1C(=O)c2cc(NC(=O)Cc3ccccc3)ccc2OC[C@@H]2O[C@@H](CC(=O)O)CC[C@H]21`, the molecule was classed as inactive. Under `CCCNC(=O)C[C@@H]1CC[C@H]2[C@H](COc3ccc(NC(=O)c4ccc(C(F)(F)F)cc4)cc3C(=O)N2C)O1` stands “inactive”; under `COc1cc(N)c(Cl)cc1NC(=O)c1ccccc1`, “inactive”.

On to `COCCNC(=O)C[C@H]1CC[C@@H]2[C@@H](COc3ccc(NS(=O)(=O)c4ccc(Cl)cc4)cc3C(=O)N2C)O1`, for which the molecule was called inactive. To `CN1C(=O)c2cc(NC(=O)c3cccs3)ccc2OC[C@@H]2O[C@@H](CC(=O)NCCN3CCCCC3)CC[C@@H]21` belongs “inactive”; to `O=C(NC[C@@H]1[C@H](c2ccccc2)[C@@H](CO)N1Cc1cccnc1)c1ccccn1`, “inactive”; to `O=C(CSc1nc2ccccc2s1)N1CCOCC1`, “inactive”. To `O=C(c1cccc(F)c1)N1C[C@@H]2[C@H](c3ccccc31)[C@H](CO)N2C(=O)Cc1ccccc1` belongs “inactive”; to `CCC(=O)Nc1ccc2c(c1)C(=O)N(C)[C@@H]1CC[C@H](CC(=O)Nc3cccc(OC)c3)O[C@@H]1CO2`, “inactive”; to `C/C=C/c1ccc([C@@H]2[C@H](CO)N[C@H]2CN(CC)C(=O)CN2CCOCC2)cc1`, “inactive”.

On to `Cc1cc(C)cc(OCC(O)CN2CCC(CN3C(=O)c4cccc5cccc(c45)C3=O)CC2)c1` (centres undefined), for which the outcome was inactive.

In the case of `CCCNC(=O)N1[C@H](CNC(C)=O)[C@H](c2ccc(C3=CCCC3)cc2)[C@@H]1CO`, the result was inactive. Under `C[C@H]1CN([C@@H](C)CO)S(=O)(=O)c2ccc(C3=CCCC3)cc2O[C@H]1CN(C)Cc1cccnc1` stands “inactive”; under `Cc1ccc(C(=O)n2nc(-c3ccccc3)nc2NCc2ccco2)cc1`, “inactive”; under `CC(C)NC(=O)N1C[C@@H]2[C@H](c3ccccc31)[C@H](CO)N2Cc1ccccc1`, “inactive”. Under `O=C(NC[C@@H]1[C@@H](c2ccccc2)[C@H](CO)N1C(=O)C1CCC1)NC1CCCC1` stands “inactive”; under `CCNC(=O)CCC(=O)Nc1cc(Cl)ccc1C`, “inactive”. As for `CN(C)CCNC(=O)C1CC(=O)N(c2ccc(F)c(Cl)c2)C1` (centres undefined), the molecule was called inactive. To `COCC(=O)N(C[C@@H]1N[C@H](CO)[C@H]1c1ccc(-c2cccnc2)cc1)C(C)C` belongs “inactive”. As for `COCC(=O)N(C[C@H]1[C@H](c2ccccc2)[C@H](CO)N1C(=O)NC(C)C)C(C)C`, the molecule was called inactive. To `O=C(NC[C@H]1[C@H](c2ccccc2)[C@@H](CO)N1Cc1ccccn1)C1CC1` belongs “inactive”; to `CC(=O)N1[C@H](CO)[C@H](c2ccccc2)[C@@H]1CN(C(=O)c1ccc(F)cc1)C(C)C`, “inactive”. Under `CN1C(=O)c2cc(NC(=O)c3cccs3)ccc2OC[C@@H]2O[C@@H](CC(=O)O)CC[C@H]21` stands “inactive”; under `COC(=O)C[C@@H]1CC[C@@H]2[C@@H](COc3ccc(NC(=O)c4cc(F)cc(F)c4)cc3C(=O)N2C)O1`, “inactive”. For `CCNC(=O)C[C@@H]1CC[C@H]2[C@@H](COc3ccc(NC(=O)Nc4ccc(F)cc4)cc3C(=O)N2C)O1`, the outcome was inactive.

Regarding `COC(=O)C[C@H]1CC[C@H]2[C@H](COc3ccc(NC(=O)NC(C)C)cc3C(=O)N2C)O1`, the call was inactive. For `CC(=O)Nc1ccc2c(c1)C(=O)N(C)[C@H]1CC[C@@H](CC(=O)NCc3ccc4c(c3)OCO4)O[C@@H]1CO2`, the call was inactive. Under `CN1C(=O)c2cc(NC(=O)Nc3ccccc3Cl)ccc2OC[C@H]2O[C@H](CC(=O)O)CC[C@H]21` stands “inactive”; under `COc1ccc(CNCCC(c2ccc(OC)cc2)c2ccccc2OC)cc1` (centres undefined), “inactive”; under `CCCCCn1c(=O)[nH]c2cc(C(=O)NCCN3C(C)CCCC3C)ccc2c1=O` (centres undefined), “inactive”. In the case of `CCNC(=O)Nc1ccc2c(c1)C(=O)N(C)[C@H]1CC[C@H](CC(=O)Nc3ccccc3F)O[C@@H]1CO2`, the molecule was classed as inactive. Under `COCCN(C[C@@H]1[C@@H](c2ccccc2)[C@H](CO)N1C(=O)C1CCC1)C(C)=O` stands “inactive”.

As for `N=c1c2c(-c3ccccc3)c(-c3ccccc3)n(Cc3ccccc3)c2ncn1CCCO`, the outcome was inactive. As to `CC1(C)CC(=O)c2cnc(NC(=O)c3ccco3)nc2C1`, the molecule was classed as inactive.

As to `COCC(=O)Nc1ccc2c(c1)C(=O)N(C)[C@@H]1CC[C@@H](CC(=O)NC3CCCC3)O[C@H]1CO2`, the call was inactive. On to `C[C@H](CO)N1C[C@H](C)[C@H](CN(C)S(=O)(=O)c2ccc(F)cc2)Oc2ccc(NS(C)(=O)=O)cc2C1=O`, for which the molecule was called inactive. For `CN(C)CCCNC(=O)C[C@@H]1CC[C@H]2[C@H](COc3ccc(NC(=O)c4cccc(F)c4)cc3C(=O)N2C)O1`, the call was inactive. Under `OC[C@H]1[C@@H](c2ccccc2)[C@@H](CNCC2CCC2)N1CC1CC1` stands “inactive”.
